# Test results taken from PubChem BioAssay (NCATS).
# “And” between values parts separate entries of the source, which are not always exact repeats. Equal values may be shown once. Inconclusive results are not listed. The source made the active and inactive calls. Unless noted, the call rests on the fitted dose curve; in most records, active means well fitted curve in the direction sought with a large enough effect; inconclusive means small, poorly fitted or top-dose-only effect, or another doubt; inactive means no such curve, though single readings can be large; an effect the other way counts as inactive or inconclusive.
# What was measured:
# [1] = target: Calcium and integrin-binding protein 1 (Homo sapiens) (UniProt Q99828); assay: Primary qHTS for Identification of Calcium Integrin Binding Protein 1 (CIB1) Competitor (AID 1508620); settings: CIB1-GST / FITC-alphaIIb peptide fluorescence polarization; series mostly up to 114 µM;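 further: GST tagged CIB1 binding a fluorescein labelled alphaIIb integrin peptide tracer; top concentration of the series differs between compounds; on the % scale 0 is the no-effect control and ±100 the full control effect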
# Procedure, shortened: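 CIB1-GST (1 uM final) and compound incubated 15 min at room temperature before adding FITC-alphaIIb peptide tracer (100 nM final). Competition for binding read by fluorescence polarization (ex 480, em 540) after another 15 min at room temperature.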
# [2] = target: N-terminal Xaa-Pro-Lys N-methyltransferase 1 (Homo sapiens) (UniProt Q9BV86); assay: Confirmatory qHTS for Inhibitors of N-terminal methyltransferase 1 (NTMT1): MTaseGlo Assay (AID 1645874); settings: NTMT1 enzyme, MTase-Glo SAH luminescence; series mostly up to 100 µM; further: nearly all actives have a fitted effect of over 65% in size; further: potency means the concentration at half of the fitted maximal effect;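 on activity change, negative = inhibition: luminescence from SAH made as NTMT1 methylates SPKRIA peptide using SAM; 0% = DMSO control and -100% = no-enzyme control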
# Procedure, shortened: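 Enzyme mix (125 nM NTMT1, 100 uM SAM) + compound, 15 min RT; + 1 uM SPKRIA, 30 min RT, dark; MTase-Glo reagent 30 min, detection solution 30 min; luminescence. % inhibition vs no-enzyme/DMSO controls, 4-parameter Hill fit.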
# [3] = Primary qHTS for inhibitors of nuclear receptor binding SET domain protein 2 (NSD2) in an isogenic RCH-ACV NSD2 p.E1099K mutant (9B) (AID 1645876); settings: RCH-ACV NSD2 E1099K (9B) viability, CellTiter-Glo, 72 h; series mostly up to 44.9 µM; further: nearly all actives have a fitted effect of over 70% in size; further: potency means the concentration at half of the fitted maximal effect
# [4] = target: Cytochrome P450 2C9 (Homo sapiens) (UniProt P11712); assay: Cytochrome P450 family 2 subfamily C member 9 (CYP2C9) small molecule antagonists: luciferase biochemical (cell-free) qHTS assay (AID 1645842; active means well fitted curve in the direction sought with a large enough effect in the repeat runs; an effect the other way counts as inactive or inconclusive; further: nearly all actives have a fitted effect of over 55% in size; further: potency means the concentration at half of the fitted maximal effect; on activity change, negative = inhibition: on the % scale 0 is the no-effect control and ±100 the full control effect); settings: P450-Glo CYP2C9 enzyme assay, luciferin luminescence; series mostly up to 57.4 µM
# Procedure, shortened: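 P450-Glo CYP2C9 system: proluciferin substrate with enzyme in mix containing 0.4% BSA, 10 min at room temperature, then NADPH regeneration solution added and incubated 1 h at 37C. Detection reagent stopped reaction; luminescence read after 20 min as RLU.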
# [5] = Primary qHTS for inhibitors of nuclear receptor binding SET domain protein 2 (NSD2) in an RCH-ACV wild type WT cells (2C) (AID 1645877); settings: RCH-ACV (leukaemia line) NSD2 WT (2C) viability, CellTiter-Glo, 72 h; series mostly up to 44.9 µM; further: nearly all actives have a fitted effect of over 70% in size; further: potency means the concentration at half of the fitted maximal effect
# [6] = target: Catechol O-methyltransferase (Homo sapiens) (UniProt P21964); assay: Confirmatory Screen for Target Class Profiling of Small Molecule Inhibitors of Methyltransferases (AID 1745852; calls by dose curve; further: potency means the concentration at half of the fitted maximal effect; on activity change, negative = inhibition: on the % scale 0 is the no-effect control and ±100 the full control effect); settings: MTase-Glo luminescence, SAH detection, recombinant enzyme; measured here: COMT max response; stronger effect = lower value
# [7] = target: Guanidinoacetate N-methyltransferase (Homo sapiens) (UniProt Q14353); assay: as above; settings: MTase-Glo luminescence, SAH detection, recombinant enzyme; activity change, negative = inhibition: at 57.3 µM (top of the series) unless noted; series mostly up to 57.3 µM
# [8] = target: Nicotinamide N-methyltransferase (Homo sapiens) (UniProt P40261); assay: as above; settings: MTase-Glo luminescence, SAH detection, recombinant enzyme; measured here: NNMT max response; stronger effect = lower value
# [9] = target: Phenylethanolamine N-methyltransferase (Homo sapiens) (UniProt P11086); assay: as above; settings: MTase-Glo luminescence, SAH detection, recombinant enzyme; measured here: PNMT max response; stronger effect = lower value
# Chain of Phenylethanolamine N-methyltransferase (Homo sapiens) (P11086 whole entry, looked up): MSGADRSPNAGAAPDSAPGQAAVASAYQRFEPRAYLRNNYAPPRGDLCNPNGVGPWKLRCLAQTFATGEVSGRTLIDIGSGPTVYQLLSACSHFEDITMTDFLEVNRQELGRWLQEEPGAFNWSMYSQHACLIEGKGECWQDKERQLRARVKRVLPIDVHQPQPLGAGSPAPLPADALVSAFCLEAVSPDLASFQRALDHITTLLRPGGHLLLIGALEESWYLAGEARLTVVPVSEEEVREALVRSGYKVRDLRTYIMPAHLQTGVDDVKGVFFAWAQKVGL
# Chain of Catechol O-methyltransferase (Homo sapiens) (P21964 whole entry, looked up): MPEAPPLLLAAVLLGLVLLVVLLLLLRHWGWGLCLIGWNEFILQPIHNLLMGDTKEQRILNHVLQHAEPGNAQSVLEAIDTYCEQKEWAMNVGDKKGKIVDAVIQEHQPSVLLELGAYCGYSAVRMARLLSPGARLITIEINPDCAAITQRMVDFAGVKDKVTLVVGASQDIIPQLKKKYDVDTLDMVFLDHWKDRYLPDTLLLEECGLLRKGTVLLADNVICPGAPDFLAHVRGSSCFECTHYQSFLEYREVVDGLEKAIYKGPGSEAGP
# Chain of Calcium and integrin-binding protein 1 (Homo sapiens) (Q99828 whole entry, looked up): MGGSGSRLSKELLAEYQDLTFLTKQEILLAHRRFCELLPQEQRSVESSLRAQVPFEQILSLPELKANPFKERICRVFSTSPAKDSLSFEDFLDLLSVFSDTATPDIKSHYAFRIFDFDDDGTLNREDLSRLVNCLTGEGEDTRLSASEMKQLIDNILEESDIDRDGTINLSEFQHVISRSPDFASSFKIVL
# Chain of Cytochrome P450 2C9 (Homo sapiens) (P11712 whole entry, looked up): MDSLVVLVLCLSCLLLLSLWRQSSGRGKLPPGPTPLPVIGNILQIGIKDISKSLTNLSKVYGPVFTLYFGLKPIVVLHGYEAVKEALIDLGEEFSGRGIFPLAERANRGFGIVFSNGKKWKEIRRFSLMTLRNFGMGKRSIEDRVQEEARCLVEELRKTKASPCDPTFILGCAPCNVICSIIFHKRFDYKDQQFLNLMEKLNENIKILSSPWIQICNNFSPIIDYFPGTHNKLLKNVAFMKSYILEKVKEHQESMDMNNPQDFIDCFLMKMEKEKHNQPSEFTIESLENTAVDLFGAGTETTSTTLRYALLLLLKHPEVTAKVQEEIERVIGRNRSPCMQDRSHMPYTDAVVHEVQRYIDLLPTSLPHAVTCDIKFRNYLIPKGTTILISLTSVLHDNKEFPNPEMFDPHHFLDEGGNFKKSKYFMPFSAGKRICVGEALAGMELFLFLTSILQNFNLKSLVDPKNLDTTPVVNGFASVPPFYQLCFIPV
# Chain of N-terminal Xaa-Pro-Lys N-methyltransferase 1 (Homo sapiens) (Q9BV86 whole entry, looked up): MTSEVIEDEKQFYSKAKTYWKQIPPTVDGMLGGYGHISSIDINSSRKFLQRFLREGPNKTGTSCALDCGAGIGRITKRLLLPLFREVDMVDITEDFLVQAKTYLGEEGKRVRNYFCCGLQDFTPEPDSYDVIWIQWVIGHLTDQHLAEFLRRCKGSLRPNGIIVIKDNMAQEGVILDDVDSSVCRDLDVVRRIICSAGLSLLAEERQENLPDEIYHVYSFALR
# Chain of Nicotinamide N-methyltransferase (Homo sapiens) (P40261 whole entry, looked up): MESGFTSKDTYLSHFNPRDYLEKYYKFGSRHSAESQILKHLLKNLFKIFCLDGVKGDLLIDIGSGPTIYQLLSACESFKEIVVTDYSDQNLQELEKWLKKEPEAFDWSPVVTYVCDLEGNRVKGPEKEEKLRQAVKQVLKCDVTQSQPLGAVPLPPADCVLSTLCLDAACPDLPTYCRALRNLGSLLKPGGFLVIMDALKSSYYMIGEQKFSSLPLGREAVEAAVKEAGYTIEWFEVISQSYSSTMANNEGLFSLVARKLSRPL
compound,measurement,setting,value
Cc1cc2c(c(=O)[nH]1)OC(C(O)CC(C)C)O2 (centres undefined),Potency,[1],inactive
same,Potency,[2],inactive
same,Potency,[3],inactive
Cc1cc(C)nc(NS(=O)(=O)c2ccc(NC(=S)NC(=O)COc3ccc(Br)cc3Cl)cc2)n1,Potency,[1],inactive
same,Potency,[4],10.7 µM (active)
same,Potency,[3],inactive
same,Potency,[5],inactive
COc1cc2c(cc1O)CC[C@H]1[C@@H]2CC[C@]2(C)[C@H](O)CC[C@@H]12,Potency,[1],inactive
same,Potency,[2],39.8 µM (active)
same,Potency,[3],1.45 µM (active)
same,Potency,[5],916 nM (active)
same,activity,[6],-76.8%
same,"activity change, negative = inhibition",[7],0.377%
same,activity,[8],-2.72%
same,activity,[9],-7.82%
Cc1cc(Nc2cc(N3CCN(C)CC3)nc(/C=C/c3ccccc3)n2)n[nH]1,Potency,[1],inactive
same,Potency,[4],inactive
same,Potency,[3],728 nM (active) and 934 nM (active)
same,Potency,[5],649 nM (active) and 742 nM (active)
NC[C@@](O)(c1ccc(Cl)cc1)c1ccc(-c2cn[nH]c2)cc1,Potency,[1],inactive
same,Potency,[4],1.2 µM (active)
same,Potency,[3],6.49 µM (active) and 5.25 µM (active)
same,Potency,[5],4.59 µM (active) and 4.68 µM (active)
same,activity,[6],1.95%
same,"activity change, negative = inhibition",[7],0%
same,activity,[8],-0.549%
same,activity,[9],-0.0519%
C/C=C/c1ccc2oc(-c3ccc(O)c(OC)c3)c(C)c2c1,Potency,[1],inactive
same,Potency,[2],inactive
same,Potency,[3],14.5 µM (active)
same,Potency,[5],16300 nM (active)
CC(C)Oc1ccc(C(=O)NC(CNC(=O)CN(C)C)Cc2ccc(-c3cn4cccc(C(C)O)c4n3)cc2)cc1Cl (centres undefined),Potency,[1],inactive
same,Potency,[4],13.5 µM (active)
same,Potency,[3],0.163 µM (active)
same,Potency,[5],64.9 nM (active)
CCN1CCN(Cc2ccc(Nc3ncc(F)c(-c4cc(F)c5nc(C)n(C(C)C)c5c4)n3)nc2)CC1,Potency,[1],inactive
same,Potency,[2],20 µM (active)
same,Potency,[3],728 nM (active) and 468 nM (active)
same,Potency,[5],649 nM (active) and 417 nM (active)
same,activity,[6],-78.7%
same,Potency,[7],15.2 µM (active)
same,activity,[8],-61.4%
same,activity,[9],-75%
Cc1cnc(Nc2ccc(F)cc2Cl)nc1-c1c[nH]c(C(=O)NC(CO)c2cccc(Cl)c2)c1 (centres undefined),Potency,[1],inactive
same,Potency,[2],inactive
same,Potency,[3],8.33 µM (active)
same,Potency,[5],2300 nM (active)
O=C(c1ccc2nccnc2c1)N1CCCCC1,Potency,[1],inactive
same,Potency,[3],inactive
C#CCN(Cc1cc2c(=O)n(C)c(CN3CCN(C)CC3)nc2cc1Cl)c1ccc(C(=O)NCc2cccnc2)cc1,Potency,[1],inactive
same,Potency,[4],12 µM (active)
same,Potency,[3],inactive
same,Potency,[5],inactive
COc1ccc(C(=O)n2c(C)c(Cc3cccc(O[C@@H](C)C(=O)O)c3)c3cc(OC(F)(F)F)ccc32)cc1,Potency,[1],inactive
same,Potency,[4],19 µM (active)
same,Potency,[3],inactive
same,Potency,[5],inactive
C=C(C(=O)O)C1CC2=C(C)CCCC2(C)C[C@@H]1O (some centres undefined),Potency,[1],inactive
same,Potency,[3],inactive
CN(C)C/C=C/C(=O)Nc1cccc(C(=O)Nc2ccc(Nc3nccc(-c4cccnc4)n3)cc2)c1,Potency,[1],inactive
same,Potency,[4],inactive
same,Potency,[3],0.649 µM (active)
same,Potency,[5],578 nM (active)
same,activity,[6],-2.53%
same,"activity change, negative = inhibition",[7],0.0986%
same,activity,[8],-7.5%
same,activity,[9],1.39%
COc1cc(Br)c(Nc2nc(-c3c(C)nc4ncccn34)cs2)c(Br)c1,Potency,[1],inactive
same,Potency,[4],8.49 µM (active)
same,Potency,[3],1.45 µM (active)
same,Potency,[5],2050 nM (active)
Cc1[nH]nc(C(F)(F)F)c1Cc1sc2c(c1C(=O)N1C[C@](C)(O)CO1)c(=O)n(C)c(=O)n2C(C)C,Potency,[1],inactive
same,Potency,[3],inactive
CC(=O)O[C@@](C)(C(=O)/C=C/C(C)(C)O)[C@H]1[C@H](O)C[C@@]2(C)[C@@H]3CC=C4[C@@H](C=C(O)C(=O)C4(C)C)[C@]3(C)C(=O)C[C@]12C,Potency,[1],inactive
same,Potency,[3],0.502 µM (active)
CC[C@H](CO)Nc1nc(NCc2ccc(-c3ccccn3)cc2)c2ncn(C(C)C)c2n1,Potency,[1],inactive
same,Potency,[4],0.19 µM (active)
same,Potency,[3],0.459 µM (active)
same,Potency,[5],230 nM (active)
O=C(NCc1cccc(O)c1)c1cc2cc(F)ccc2[nH]1,Potency,[1],inactive
same,Potency,[4],13.5 µM (active)
same,Potency,[3],18.3 µM (active)
same,Potency,[5],20500 nM (active)
COc1cc(OC)cc(C(=O)Nc2ccc(Cl)c(-c3nc4ccc(N(C)C)cc4[nH]3)c2)c1,Potency,[1],inactive
same,Potency,[4],1.69 µM (active)
same,activity,[6],-4.1%
same,"activity change, negative = inhibition",[7],-3.69%
same,activity,[8],-8.83%
same,activity,[9],-5.51%
COc1ccc(Cl)c(Nc2nc3ccccc3nc2NS(=O)(=O)c2cccc(NC(=O)C(C)(C)N)c2)c1,Potency,[1],inactive
same,Potency,[4],2.68 µM (active)
same,Potency,[3],3.65 µM (active) and 5.9 µM (active)
same,Potency,[5],4.09 µM (active) and 8.33 µM (active)
COc1ccc(CNC(=O)c2cc(-c3cncc(C)c3)ncc2-c2nccs2)nc1OC,Potency,[1],inactive
same,Potency,[4],4.25 µM (active)
same,Potency,[3],inactive
same,Potency,[5],inactive
COc1c2cc(c(O)c1OC)-c1cc(ccc1O)CCC(O)CCCC2 (centres undefined),Potency,[1],inactive
same,Potency,[3],inactive
